Test [1] can be described thus: Cell Viability - BJ (AID 421; calls by dose curve;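 further: potency means the concentration at half of the fitted maximal effect; cells exposed to compound for 40 hours at 37 °C before readout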). The settings on record: BJ fibroblast viability, qHTS. An outline of the steps:
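Cytotoxicity in human BJ foreskin fibroblasts is scored as loss of cellular ATP after a 40-hour exposure, measured by luciferase luminescence. Controls are DMSO and 100 uM tamoxifen.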
(In qHTS, concentration-response curves come from the screen itself.)

Test [2] is described as follows: Cell Viability - HepG2 (AID 433; calls by dose curve;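 further: potency means the concentration at half of the fitted maximal effect; cells exposed to compound for 40 hours; potency for ATP loss meaning cytotoxicity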). The settings on record: qHTS. An outline of the steps: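 ATP luminescence (CellTiter-Glo) after 40 h compound exposure, 37 °C, HepG2, 1500 cells/well, complete medium. Normalized: DMSO = basal, 100 uM tamoxifen = 100% inhibition. AC50 via standard Hill equation.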
Test [3] in a line: Cell Viability - Mesenchymal (AID 546).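 Further: cells exposed to compound for 40 hours before reading.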 As to conditions: mesenchymal cells viability, qHTS; activity change, negative = cytotoxicity: at 91.7 µM (top of the series). An outline of the steps: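 Human kidney mesenchymal cells from normal renal glomeruli, 1000 cells/well, rested 5 hr at 37 °C, then treated 40 hr at 37 °C in complete medium. Cellular ATP read by CellTiter-Glo luminescence; AC50 from Hill-equation fits.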

Test [4] can be described thus: Cellular Toxicity (caspase-3) Jurkat (AID 655).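 Further: cells exposed to compound for 16 h at 37 °C before reading.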 The settings on record: Jurkat caspase-3 activation, luminescence; caspase-3 activation: at 92.2 µM (top of the series), DMSO = 0%, tamoxifen = 100%. An outline of the steps:
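Luminescent caspase-3/7 readout (aminoluciferin substrate cleavage) in human T-cell leukemia Jurkat cells after 16 hr compound exposure. Concentration-response normalized to DMSO and 100 uM tamoxifen; AC50 by standard Hill equation.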

Test [5] is described as follows: Cell Viability - LYMP2-003 (AID 965).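 Further: cells exposed to compounds for 24 h before reading; 0% = DMSO only and full effect = 92 µM tetraoctylammonium bromide; nearly all actives have a fitted effect of over 50% in size.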 The settings on record: LYMP2-003 lymphoblastoid cell viability; series mostly up to 92.2 µM. An outline of the steps: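 CellTiter-Glo luminescence (cellular ATP) after 24 h compound exposure at 37 C in complete medium; 2500 cells/well, 5 h settling beforehand. Concentration-response fitted to standard Hill equation for AC50. Tetraoctylammonium bromide served as positive control.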

A short description of test [6]: Cell Viability - LYMP2-011 (AID 969).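 Further: 0% = DMSO only and full inhibition = 92 µM tetraoctylammonium bromide; nearly all actives have a fitted effect of over 60% in size.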 The settings on record: LYMP2-011 lymphoblastoid cells viability; series mostly up to 92.2 µM. An outline of the steps: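 Acute toxicity is scored as a concentration-dependent drop in intracellular ATP of a human lymphoblastoid line after 24 hr treatment. Values are AC50s modeled with the Hill equation.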
A short description of test [7]: Cell Viability - LYMP2-021 (AID 974).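 Further: compound exposure lasts 24 hours at 37 °C; on the % scale 0 is the no-effect control and ±100 the full control effect; nearly all actives have a fitted effect of over 55% in size.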 As to conditions: LYMP2-021 lymphoblastoid cells viability; series mostly up to 92.2 µM. An outline of the steps: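 Concentration-response cytotoxicity in a human lymphoblastoid line: 24 hr treatment at 37 C in complete culture medium, tetraoctylammonium bromide as positive control, luminescent ATP quantitation as viability measure.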

The nature of test [8]: Cell Viability - LYMP2-023 (AID 975).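 Further: cellular ATP measured by luciferase luminescence as viability proxy; plate controls were DMSO only for no effect and 92 µM tetraoctylammonium bromide control for full effect; nearly all actives have a fitted effect of over 55% in size.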 As to conditions: LYMP2-023 lymphoblastoid cell viability; series mostly up to 92.2 µM. An outline of the steps:
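Concentration-dependent drop in intracellular ATP measures acute cytotoxicity in a human lymphoblastoid line treated for 24 hours in complete culture medium. AC50 values are taken from Hill-equation fits of qHTS data.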

Test [9] is described as follows: Cell Viability - LYMP2-025 (AID 976).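 Further: plate controls were DMSO only for no effect and tetraoctylammonium bromide control for full effect.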 The settings on record: LYMP2-025 lymphoblastoid cell viability; series mostly up to 92.2 µM. An outline of the steps:
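In qHTS format, LYMP2-025 lymphoblastoid cells in complete culture medium received compound for 24 hr; ATP-based CellTiter-Glo signal gave viability, with AC50 derived by Hill equation.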

Test [10] in a line: Cell Viability - LYMP2-002 (AID 977).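 Further: plate controls were DMSO only for no effect and 92 µM tetraoctylammonium bromide for full effect.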 As to conditions: LYMP2-002 lymphoblastoid cell viability, qHTS; series mostly up to 92.2 µM. An outline of the steps: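 Human lymphoblastoid LYMP2-002 cells, 2500 per well, exposed to compounds for 24 h at 37 C in complete medium; viability read as intracellular ATP by CellTiter-Glo luminescence, AC50 from Hill fits.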
The nature of test [11]: Cell Viability - LYMP2-008 (AID 980). Further: on the % scale 0 is the no-effect control and ±100 the full control effect; nearly all actives have a fitted effect of over 60% in size. As to conditions: LYMP2-008 lymphoblastoid cell viability, qHTS; series mostly up to 92.2 µM. An outline of the steps:
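Acute cytotoxicity is scored as concentration-dependent loss of cellular ATP in a human lymphoblastoid line after 24 hr treatment at 37 C. ATP is quantified by luciferase luminescence.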

A short description of test [12]: Cell Viability - LYMP2-014 (AID 983).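 Further: plate controls were DMSO only for no effect and 92 µM tetraoctylammonium bromide for full effect; nearly all actives have a fitted effect of over 50% in size.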 As to conditions: LYMP2-014 lymphoblastoid cells, viability qHTS; series mostly up to 92.2 µM. An outline of the steps:
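Decrease in intracellular ATP after 24 hr treatment at 37 C, measured by luciferase luminescence, indicated cytotoxicity. Concentration-response data were fitted with the standard Hill equation to give AC50.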

Test [13] in a line: Cell Viability - LYMP2-016 (AID 984). Further: on the % scale 0 is the no-effect control and ±100 the full control effect; nearly all actives have a fitted effect of over 55% in size. As to conditions: LYMP2-016 lymphoblastoid cell viability, qHTS; series mostly up to 92.2 µM. An outline of the steps: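 qHTS, 1536-well: 2500 LYMP2-016 cells/well, 5 hr 37 C, compound added, 24 hr 37 C, CellTiter-Glo 30 min RT, luminescence. Tetraoctylammonium bromide positive control. AC50 via Hill fit.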
Test [14] in a line: Cell Viability - LYMP2-018 (AID 985).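 Further: compound exposure lasted 24 hr at 37 °C; plate controls were DMSO only for no effect and tetraoctylammonium bromide at 92 µM for full effect; nearly all actives have a fitted effect of over 50% in size.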 As to conditions: LYMP2-018 lymphoblastoid cells, viability (qHTS); series mostly up to 92.2 µM. An outline of the steps: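 Acute cytotoxicity is scored as a concentration-dependent drop in intracellular ATP after 24 hr exposure of the lymphoblastoid line in complete culture medium, measured by luciferase luminescence. Potency is expressed as AC50 from Hill modelling.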

Test [15] in a line: Cell Viability - LYMP2-022 (AID 987).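 Further: 0% = DMSO alone and full effect = tetraoctylammonium bromide at 92 µM; nearly all actives have a fitted effect of over 55% in size.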 As to conditions: LYMP2-022 lymphoblastoid cell viability; series mostly up to 92.2 µM. An outline of the steps:
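Acute toxicity in a human lymphoblastoid line is scored as decreased intracellular ATP after 24 hr compound treatment at 37 C. ATP is measured by CellTiter-Glo luminescence; curves are fitted with the Hill equation to give AC50.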

Test [16] in a line: Cell Viability - LYMP2-024 (AID 988).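 Further: plate controls were DMSO only for no effect and 92 µM tetraoctylammonium bromide for full effect; nearly all actives have a fitted effect of over 60% in size.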 As to conditions: LYMP2-024 lymphoblastoid cell viability; series mostly up to 92.2 µM. An outline of the steps: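 Acute toxicity is measured as concentration-dependent loss of intracellular ATP in a human lymphoblastoid line treated 24 hours at 37 C. Luciferase luminescence quantifies ATP; AC50 values come from standard Hill-equation modelling.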

Test [17] can be described thus: Cell Viability - LYMP2-026 (AID 989). Further: on the % scale 0 is the no-effect control and ±100 the full control effect; nearly all actives have a fitted effect of over 50% in size. The settings on record: LYMP2-026 lymphoblastoid cell viability, qHTS; series mostly up to 92.2 µM. An outline of the steps:
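Concentration-dependent loss of intracellular ATP in human lymphoblastoid cells after 24 hr at 37 C, quantified by luciferase luminescence. AC50 derived from standard Hill equation.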

The nature of test [18]: qHTS assay for small molecule antagonists of retinoid X receptor alpha signaling (AID 588546; active means well fitted inhibition curve with a large enough effect in the signal ratio, with a control signal flat, not every such curve was filed as active; the % refers to the signal ratio;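 further: cells stimulated with 9-cis-retinoic acid as agonist; on the % scale 0 is the no-effect control and ±100 the full control effect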). The settings on record: HEK293T RXRa-UAS-bla, beta-lactamase ratio, antagonist mode; measured here: W530 green channel, cytotoxicity proxy. An outline of the steps: (§1)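 Beta-lactamase reporter inhibition, read as CCF4 fluorescence ratio (ex 405, em 460/530 nm) after 2 h at RT. HEK293T UAS-bla cells, 2500/well, were stimulated with 9-cis-RA at 500 or 100 nM final alongside test compound for 18 h at 37 C.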

The target of test [19] is Retinoic acid receptor RXR-alpha (Homo sapiens) (UniProt P19793). The test is described as above. The settings on record: HEK293T RXRa-UAS-bla, beta-lactamase ratio, antagonist mode. An outline of the steps:
as §1

Test [20] is described as follows: qHTS assay for environmental chemicals that activate the Aryl hydrocarbon Receptor (AhR) signaling pathway (AID 651777). Further: % of control where 0% means no effect; nearly all actives have a fitted effect of over 15% in size. As to conditions: 1A2-DRE human hepatoma cells, luciferase, 24 h; activation: stronger effect = higher value. An outline of the steps: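 AhR activation is scored as a rise in luciferase from a stable DRE–CYP1A2 promoter construct in human hepatoma cells. Treatment lasts 24 hr at 37 C; detection uses One-Glo after 30 min at room temperature.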

“And” between values parts separate entries of the source, which are not always exact repeats. Equal entries are not always repeated. Results filed as inconclusive are left out. The source made the active and inactive calls. Unless noted, the call rests on the fitted dose curve; in most records, active means well fitted curve in the direction sought with a large enough effect; inconclusive means small, poorly fitted or top-dose-only effect, or another doubt; inactive means no such curve, though single readings can be large; an effect the other way counts as inactive or inconclusive. Where only a bound is given, the exact number is not on record here.

Sequence of Retinoic acid receptor RXR-alpha (Homo sapiens) (P19793 whole entry, looked up): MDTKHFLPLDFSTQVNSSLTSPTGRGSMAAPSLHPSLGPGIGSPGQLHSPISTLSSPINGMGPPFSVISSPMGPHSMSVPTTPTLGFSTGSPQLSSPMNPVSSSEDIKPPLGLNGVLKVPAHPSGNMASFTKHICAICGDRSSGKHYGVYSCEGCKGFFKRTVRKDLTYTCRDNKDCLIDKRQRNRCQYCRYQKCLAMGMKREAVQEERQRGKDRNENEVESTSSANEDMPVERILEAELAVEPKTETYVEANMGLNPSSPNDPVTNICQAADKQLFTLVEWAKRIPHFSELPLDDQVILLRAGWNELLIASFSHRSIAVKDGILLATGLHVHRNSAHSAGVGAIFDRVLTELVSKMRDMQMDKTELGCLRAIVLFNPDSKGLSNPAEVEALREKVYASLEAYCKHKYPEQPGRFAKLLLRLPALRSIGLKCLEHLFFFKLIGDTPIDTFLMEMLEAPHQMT

On to `CC(=O)OC1CC(C)OC(C)O1` (stereo not given), for which the Potency in [1] and in test [2] was > 92 µM (inactive) throughout. Also, the Potency entry in [3], in test [4], in test [5], in test [6], in [7] and in [8] was “inactive” throughout. Further, the Potency entry in test [9], in [10], in test [11], in test [12], in test [13] and in test [14] was “inactive” in each case. The Potency result in test [15], in [16] and in test [17] was “inactive” throughout. Besides, the max response was 1.48% and -10.6% in [18]; 6% (inactive) and 5.73% (inactive) in test [19]. Also, the activation in test [20] was -3.53% (inactive) and 1.99% (inactive).
In the case of `C/C(Cl)=C/CCl`, the Potency in test [1] and in test [2] was > 92 µM (inactive) throughout. Moreover, the Potency result in test [3], in test [4], in test [5], in test [6], in test [7] and in test [8] was “inactive” throughout. Besides, the Potency entry in [9], in test [10], in test [11], in [12], in test [13] and in test [14] was “inactive” each time. Moreover, the Potency result in test [15], in [16] and in test [17] was “inactive” each time. For the same compound, the figures for the max response in test [18] and in test [19] were -2.04% and 6.91% (inactive), respectively. In addition, the activation in [20] is 0.708% (inactive).
For `OCC(CBr)(CBr)CBr`, the Potency in [1] and in test [2] was > 92 µM (inactive) throughout. Also, the Potency result in test [3], in test [4], in [5], in test [6], in [7] and in [8] was “inactive” throughout. The Potency result in test [9], in test [10], in test [11], in test [12], in [13] and in [14] was “inactive” each time. The Potency result in test [15], in test [16] and in [17] was “inactive” each time. Besides, the values for the max response in test [18] and in test [19] were -12.3% and 0.481% (inactive), respectively. For the same compound, the activation in test [20] is 7.86% (inactive).
Consider `OC1CCCCC1`, for which the Potency in test [1] and in test [2] was > 92 µM (inactive) each time. For the same compound, the Potency result in test [3], in test [4], in test [5], in test [6], in test [7] and in test [8] was “inactive” in each case. Further, the Potency result in test [9], in test [10], in [11], in test [12], in test [13] and in test [14] was “inactive” each time. Besides, the Potency result in test [15], in test [16] and in test [17] was “inactive” throughout. Further, the max response in [18] was 10.1%; in test [19] it was -3.43% (inactive). Also, in [20], the activation is -0.284% (inactive).
As for `COc1cc(-c2ccc(N=C=O)c(OC)c2)ccc1N=C=O`, the Potency in test [1] and in test [2] was > 92 µM (inactive) throughout. For the same compound, the Potency result in [3], in [4], in test [5], in test [6], in test [7] and in test [8] was “inactive” each time. Further, the Potency result in test [9], in test [10], in [11], in test [12], in test [13] and in test [14] was “inactive” in each case. In addition, the Potency entry in [15], in test [16] and in test [17] was “inactive” throughout. Also, the max response is -13.8% in test [18] and -6.94% (inactive) in [19]. In addition, in [20], the activation is 0.786% (inactive) and 6.25% (inactive).
In the case of `CC(C)S`, the Potency in test [1] and in test [2] was > 92 µM (inactive) each time. Further, the Potency entry in test [3], in test [4], in [5], in [6], in test [7] and in test [8] was “inactive” each time. Moreover, the Potency entry in test [9], in test [10], in test [11], in test [12], in test [13] and in test [14] was “inactive” each time. Also, the Potency entry in [15], in [16] and in [17] was “inactive” in each case. The max response in [18] is 0.793%; in [19], 1.63% (inactive). In addition, the activation in [20] is -2.58% (inactive).

(Values after PubChem BioAssay (NCATS).)
